Reference: PMC11006913

Molecular target: NKX2-5 (Homo sapiens, UniProt P52952 125-210, R139K)
Assay: PBM; 200 nM protein, PBS
Conditions: dsDNA, one strand shown

NKX2-5, sequence (P52952 125-210 R139K): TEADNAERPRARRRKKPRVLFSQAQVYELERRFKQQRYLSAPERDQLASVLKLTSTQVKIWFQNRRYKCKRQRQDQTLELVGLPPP

Row | Sequence | binding signal
1 | AAGTGGAG | 12.2 upbm affinity estimate (log intensity, higher = more binding, comparable within an allelic series)
2 | AATTAGCT | 10.5 upbm affinity estimate (log intensity, higher = more binding, comparable within an allelic series)
3 | CACGCGTG | 8.8 upbm affinity estimate (log intensity, higher = more binding, comparable within an allelic series)
4 | CTTAAGTA | 12.9 upbm affinity estimate (log intensity, higher = more binding, comparable within an allelic series)
5 | ACGGCGGC | 9 upbm affinity estimate (log intensity, higher = more binding, comparable within an allelic series)
6 | CACTTAGA | 12.6 upbm affinity estimate (log intensity, higher = more binding, comparable within an allelic series)
7 | CCCGGCGG | 8.56 upbm affinity estimate (log intensity, higher = more binding, comparable within an allelic series)
8 | CGGTCCAA | 8.45 upbm affinity estimate (log intensity, higher = more binding, comparable within an allelic series)
9 | CACTTTAA | 12.4 upbm affinity estimate (log intensity, higher = more binding, comparable within an allelic series)
10 | CTAATTGC | 10.9 upbm affinity estimate (log intensity, higher = more binding, comparable within an allelic series)
11 | CACTTAAC | 12.8 upbm affinity estimate (log intensity, higher = more binding, comparable within an allelic series)
12 | CGGACCCG | 8.84 upbm affinity estimate (log intensity, higher = more binding, comparable within an allelic series)
13 | ACGGCTGG | 8.82 upbm affinity estimate (log intensity, higher = more binding, comparable within an allelic series)
14 | ACCAGCTG | 8.74 upbm affinity estimate (log intensity, higher = more binding, comparable within an allelic series)
15 | GTACTTAA | 13.1 upbm affinity estimate (log intensity, higher = more binding, comparable within an allelic series)
16 | AATAAGTG | 12.4 upbm affinity estimate (log intensity, higher = more binding, comparable within an allelic series)
17 | ACCACTTA | 13.2 upbm affinity estimate (log intensity, higher = more binding, comparable within an allelic series)
18 | ACGCGCAG | 8.62 upbm affinity estimate (log intensity, higher = more binding, comparable within an allelic series)
19 | CACTTATA | 13.1 upbm affinity estimate (log intensity, higher = more binding, comparable within an allelic series)
20 | CCGGCGCG | 8.28 upbm affinity estimate (log intensity, higher = more binding, comparable within an allelic series)

Row | Sequence | binding signal
21 | ACCCGGGC | 8.96 upbm affinity estimate (log intensity, higher = more binding, comparable within an allelic series)
22 | CGAACGCC | 8.62 upbm affinity estimate (log intensity, higher = more binding, comparable within an allelic series)
23 | CCGGAGCC | 8.82 upbm affinity estimate (log intensity, higher = more binding, comparable within an allelic series)
24 | ACACTTAT | 12.7 upbm affinity estimate (log intensity, higher = more binding, comparable within an allelic series)
25 | CTACTTAA | 12.4 upbm affinity estimate (log intensity, higher = more binding, comparable within an allelic series)
26 | CCACTTTA | 12.7 upbm affinity estimate (log intensity, higher = more binding, comparable within an allelic series)
27 | CGGGCTCC | 8.64 upbm affinity estimate (log intensity, higher = more binding, comparable within an allelic series)
28 | ATCAAGTG | 12.8 upbm affinity estimate (log intensity, higher = more binding, comparable within an allelic series)
29 | CCAGGCCG | 8.83 upbm affinity estimate (log intensity, higher = more binding, comparable within an allelic series)
30 | CTTCCGTC | 8.85 upbm affinity estimate (log intensity, higher = more binding, comparable within an allelic series)
31 | ATAAGTAC | 12.9 upbm affinity estimate (log intensity, higher = more binding, comparable within an allelic series)
32 | CCGCGTCG | 9.03 upbm affinity estimate (log intensity, higher = more binding, comparable within an allelic series)
33 | AAGTACCT | 12.6 upbm affinity estimate (log intensity, higher = more binding, comparable within an allelic series)
34 | AAGCACTT | 12.7 upbm affinity estimate (log intensity, higher = more binding, comparable within an allelic series)
35 | ATTACGTA | 10.3 upbm affinity estimate (log intensity, higher = more binding, comparable within an allelic series)
36 | GCACTTAA | 13.1 upbm affinity estimate (log intensity, higher = more binding, comparable within an allelic series)
37 | CCAGCGCG | 8.57 upbm affinity estimate (log intensity, higher = more binding, comparable within an allelic series)
38 | GCCACTTA | 13.3 upbm affinity estimate (log intensity, higher = more binding, comparable within an allelic series)
39 | CGCCCGAG | 8.73 upbm affinity estimate (log intensity, higher = more binding, comparable within an allelic series)

Molecular target: HESX1 (Homo sapiens, UniProt Q9UBX0 95-180, R165K)
Sequence (Q9UBX0 95-180 R165K): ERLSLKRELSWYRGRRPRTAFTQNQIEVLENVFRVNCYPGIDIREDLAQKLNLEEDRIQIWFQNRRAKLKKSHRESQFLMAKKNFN
Assay: PBM; 200 nM protein, PBS
Conditions: dsDNA, one strand shown

Row | Sequence | binding signal
40 | AATTAGCT | 11.6 upbm affinity estimate (log intensity, higher = more binding, comparable within an allelic series)
41 | CACTTAGA | 7.73 upbm affinity estimate (log intensity, higher = more binding, comparable within an allelic series)
42 | CTAATTGC | 12.3 upbm affinity estimate (log intensity, higher = more binding, comparable within an allelic series)
43 | CTTCCGTC | 6.54 upbm affinity estimate (log intensity, higher = more binding, comparable within an allelic series)
44 | CCGCGTCG | 6.63 upbm affinity estimate (log intensity, higher = more binding, comparable within an allelic series)
45 | CCAGCGCG | 6.43 upbm affinity estimate (log intensity, higher = more binding, comparable within an allelic series)

Molecular target: HOXB4 (Homo sapiens, UniProt P17483 148-234)
Sequence (P17483 148-234): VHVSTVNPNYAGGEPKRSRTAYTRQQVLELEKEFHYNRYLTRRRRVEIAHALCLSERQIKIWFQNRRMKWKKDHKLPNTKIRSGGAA
Assay: PBM; 200 nM protein, PBS
Conditions: dsDNA, one strand shown

Row | Sequence | binding signal
46 | CACGCGTG | 7.77 upbm affinity estimate (log intensity, higher = more binding, comparable within an allelic series)
47 | ACGGCGGC | 7.36 upbm affinity estimate (log intensity, higher = more binding, comparable within an allelic series)
48 | CCCGGCGG | 7.64 upbm affinity estimate (log intensity, higher = more binding, comparable within an allelic series)
49 | CTAATTGC | 12.9 upbm affinity estimate (log intensity, higher = more binding, comparable within an allelic series)
50 | CGGACCCG | 8.04 upbm affinity estimate (log intensity, higher = more binding, comparable within an allelic series)
51 | ACGGCTGG | 7.57 upbm affinity estimate (log intensity, higher = more binding, comparable within an allelic series)
52 | CGGGCTCC | 6.66 upbm affinity estimate (log intensity, higher = more binding, comparable within an allelic series)
53 | ATCAAGTG | 10.2 upbm affinity estimate (log intensity, higher = more binding, comparable within an allelic series)
54 | CCGCGTCG | 7.75 upbm affinity estimate (log intensity, higher = more binding, comparable within an allelic series)
55 | CGCCCGAG | 7.76 upbm affinity estimate (log intensity, higher = more binding, comparable within an allelic series)

Molecular target: SHOX (Homo sapiens, UniProt O15266 103-189)
Sequence (O15266 103-189): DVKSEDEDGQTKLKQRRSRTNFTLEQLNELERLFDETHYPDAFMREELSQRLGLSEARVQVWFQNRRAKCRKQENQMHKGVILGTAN
Assay: PBM; 200 nM protein, PBS
Conditions: dsDNA, one strand shown

Row | Sequence | binding signal
56 | AATTAGCT | 11.7 upbm affinity estimate (log intensity, higher = more binding, comparable within an allelic series)
57 | CGGTCCAA | 7.28 upbm affinity estimate (log intensity, higher = more binding, comparable within an allelic series)
58 | CACTTTAA | 8.82 upbm affinity estimate (log intensity, higher = more binding, comparable within an allelic series)
59 | CTAATTGC | 11.8 upbm affinity estimate (log intensity, higher = more binding, comparable within an allelic series)
60 | ACCAGCTG | 7.08 upbm affinity estimate (log intensity, higher = more binding, comparable within an allelic series)
61 | ACGCGCAG | 7.05 upbm affinity estimate (log intensity, higher = more binding, comparable within an allelic series)
62 | ACCCGGGC | 7.11 upbm affinity estimate (log intensity, higher = more binding, comparable within an allelic series)

Molecular target: CRX (Homo sapiens, UniProt O43186 26-111)
Sequence (O43186 26-111): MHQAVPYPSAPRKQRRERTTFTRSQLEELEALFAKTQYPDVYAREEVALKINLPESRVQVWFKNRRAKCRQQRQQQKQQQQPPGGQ
Assay: PBM; 200 nM protein, PBS
Conditions: dsDNA, one strand shown

Row | Sequence | binding signal
63 | CGGTCCAA | 8.48 upbm affinity estimate (log intensity, higher = more binding, comparable within an allelic series)
64 | CGGACCCG | 8.38 upbm affinity estimate (log intensity, higher = more binding, comparable within an allelic series)
65 | CCGGCGCG | 8.33 upbm affinity estimate (log intensity, higher = more binding, comparable within an allelic series)
66 | CGAACGCC | 7.92 upbm affinity estimate (log intensity, higher = more binding, comparable within an allelic series)
67 | ATTACGTA | 10.5 upbm affinity estimate (log intensity, higher = more binding, comparable within an allelic series)

Molecular target: T1, NKX2-4 (Homo sapiens, UniProt Q9H2Z4 175-261, P217L)
T1 sequence: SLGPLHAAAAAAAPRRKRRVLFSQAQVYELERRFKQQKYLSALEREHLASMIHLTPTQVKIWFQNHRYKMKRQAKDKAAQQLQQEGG
Assay: PBM; 200 nM protein, PBS
Conditions: dsDNA, one strand shown

Row | Sequence | binding signal
68 | AAGTGGAG | 12.4 upbm affinity estimate (log intensity, higher = more binding, comparable within an allelic series)
69 | CTTAAGTA | 12.6 upbm affinity estimate (log intensity, higher = more binding, comparable within an allelic series)
70 | CACTTTAA | 12.5 upbm affinity estimate (log intensity, higher = more binding, comparable within an allelic series)
71 | CACTTAAC | 12.5 upbm affinity estimate (log intensity, higher = more binding, comparable within an allelic series)
72 | GTACTTAA | 12.8 upbm affinity estimate (log intensity, higher = more binding, comparable within an allelic series)
73 | AATAAGTG | 12.4 upbm affinity estimate (log intensity, higher = more binding, comparable within an allelic series)
74 | ACCACTTA | 12.7 upbm affinity estimate (log intensity, higher = more binding, comparable within an allelic series)
75 | CACTTATA | 12.6 upbm affinity estimate (log intensity, higher = more binding, comparable within an allelic series)
76 | CCGGAGCC | 9.74 upbm affinity estimate (log intensity, higher = more binding, comparable within an allelic series)
77 | ACACTTAT | 12.6 upbm affinity estimate (log intensity, higher = more binding, comparable within an allelic series)
78 | CTACTTAA | 12.5 upbm affinity estimate (log intensity, higher = more binding, comparable within an allelic series)
79 | CCACTTTA | 12.6 upbm affinity estimate (log intensity, higher = more binding, comparable within an allelic series)
80 | ATCAAGTG | 12.6 upbm affinity estimate (log intensity, higher = more binding, comparable within an allelic series)
81 | CCAGGCCG | 9.57 upbm affinity estimate (log intensity, higher = more binding, comparable within an allelic series)
82 | ATAAGTAC | 12.6 upbm affinity estimate (log intensity, higher = more binding, comparable within an allelic series)
83 | AAGTACCT | 12.5 upbm affinity estimate (log intensity, higher = more binding, comparable within an allelic series)
84 | AAGCACTT | 12.6 upbm affinity estimate (log intensity, higher = more binding, comparable within an allelic series)
85 | GCACTTAA | 12.6 upbm affinity estimate (log intensity, higher = more binding, comparable within an allelic series)
86 | GCCACTTA | 12.7 upbm affinity estimate (log intensity, higher = more binding, comparable within an allelic series)
